Among the data in publication PMC11062922 (Nature Chemical Biology, 2023) are potency estimated from few doses values, retold here.

Where two headings read alike, the source gives them in different places.

What all share (parameters): species or system human, MV4-11 + K-562 + COLO205 + SK-N-BE2 + OVCAR-8
The subject of one assay is T1, DJA1.
T1 construct: gene DNAJA1
To be noted: read-out: apparent Kd, n = 1.

The subject of another assay is PIK3C3. To be noted: read-out: apparent Kd; compound concentrations: 100 nM and 1000 nM (sheet 'Samples'), CATDS: 0.180657848529719; n = 1.
The subject of another assay is PIK3CA. The note with it: read-out: apparent Kd; compound concentrations: 100 nM and 1000 nM (sheet 'Samples'), CATDS: 0.62004014167069399; n = 1.
Another assay deals with STK16. To be noted: read-out: apparent Kd; compound concentrations: 100 nM and 1000 nM (sheet 'Samples'), CATDS: 0.16232458546683101; n = 1.
Another assay deals with STK4. The note with it: read-out: apparent Kd; compound concentrations: 100 nM and 1000 nM (sheet 'Samples'), CATDS: 0.1689879657386; n = 1.
Another assay has as its system DDR1. The note with it: read-out: apparent Kd, n = 1.
Another assay deals with RET. The note with it: read-out: apparent Kd, n = 1.
The test system of another assay is PTK6. To be noted: read-out: apparent Kd; compound concentrations: 100 nM and 1000 nM (sheet 'Samples'), CATDS: 0.387863257787184; n = 1.
The next assay relates to TNK2. To be noted: read-out: apparent Kd; compound concentrations: 100 nM and 1000 nM (sheet 'Samples'), CATDS: 0.62096450214514598; n = 1.
A further assay has as its system MAPK10. The note with it: read-out: apparent Kd; compound concentrations:100 nM and 1000 nM (sheet 'Samples'); n = 1.
The subject of a further assay is MAPK11. The note with it: read-out: apparent Kd, n = 1.
The next assay has as its system MAPK14. The note with it: read-out: apparent Kd, n = 1.
Another assay has as its system MAPK8. The note with it: read-out: apparent Kd; compound concentrations:100 nM and 1000 nM (sheet 'Samples'); n = 1.
A further assay concerns MAPK9. To be noted: read-out: apparent Kd; compound concentrations:100 nM and 1000 nM (sheet 'Samples'); n = 1.
The next assay relates to PIP4K2C. The note with it: read-out: apparent Kd, n = 1.
Another assay has as its system EGFR. To be noted: read-out: apparent Kd; compound concentrations: 100 nM and 1000 nM (sheet 'Samples'), CATDS: 1; n = 1.
For the next assay, the system named is MAPKAPK2. To be noted: read-out: apparent Kd; compound concentrations: 100 nM and 1000 nM (sheet 'Samples'), CATDS: 0.28488469813325601; n = 1.
The next assay concerns DDR2. The note with it: read-out: apparent Kd; compound concentrations: 100 nM and 1000 nM (sheet 'Samples'), CATDS: 0.27583033516959499; n = 1.
The next assay has as its system RIPK2. The note with it: read-out: apparent Kd; compound concentrations: 100 nM and 1000 nM (sheet 'Samples'), CATDS: 0.517215300479827; n = 1.
The next assay has as its system NNT. To be noted: read-out: apparent Kd; compound concentrations: 100 nM and 1000 nM (sheet 'Samples'), CATDS: 0.29413941723105502; n = 1.
A further assay relates to PDXK. To be noted: read-out: apparent Kd; compound concentrations: 100 nM and 1000 nM (sheet 'Samples'), CATDS: 0.31885839544215799; n = 1.
A further assay concerns DYRK1A. To be noted: read-out: apparent Kd; compound concentrations:100 nM and 1000 nM (sheet 'Samples'); n = 1.
The test system of a further assay is PRKD1. The note with it: read-out: apparent Kd; compound concentrations:100 nM and 1000 nM (sheet 'Samples'); n = 1.
In the next assay the test system is PIK3CD. To be noted: read-out: apparent Kd, compound concentrations: 100 nM and 1000 nM (sheet 'Samples'), n = 1.
A further assay deals with TTN. To be noted: read-out: apparent Kd; compound concentrations: 100 nM and 1000 nM (sheet 'Samples'), CATDS: 0.51725800618074103; n = 1.
A further assay deals with MAP2K1. The note with it: read-out: apparent Kd; compound concentrations:100 nM and 1000 nM (sheet 'Samples'); n = 1.
The next assay deals with PIM2. The note with it: read-out: apparent Kd; compound concentrations:100 nM and 1000 nM (sheet 'Samples'); n = 1.
In another assay the test system is STK26. The note with it: read-out: apparent Kd; compound concentrations:100 nM and 1000 nM (sheet 'Samples'); n = 1.
Another assay deals with DHCR24. To be noted: read-out: apparent Kd; compound concentrations: 100 nM and 1000 nM (sheet 'Samples'), CATDS: 0.35595473001681699; n = 1.
Another assay relates to EIF5B. To be noted: read-out: apparent Kd; compound concentrations: 100 nM and 1000 nM (sheet 'Samples'), CATDS: 0.317916944834297; n = 1.
A further assay has as its system TOP2B. To be noted: read-out: apparent Kd; compound concentrations: 100 nM and 1000 nM (sheet 'Samples'), CATDS: 0.32838798877743502; n = 1.
A further assay relates to DYNC1LI1. The note with it: read-out: apparent Kd; compound concentrations: 100 nM and 1000 nM (sheet 'Samples'), CATDS: 9.8378875134037994E-2; n = 1.
In a further assay the test system is GSK3A. To be noted: read-out: apparent Kd; compound concentrations: 100 nM and 1000 nM (sheet 'Samples'), CATDS: 0.15388620061227101; n = 1.
The next assay has as its system GSK3B. The note with it: read-out: apparent Kd; compound concentrations: 100 nM and 1000 nM (sheet 'Samples'), CATDS: 0.158803622599584; n = 1.
For another assay, the system named is MYLK3. To be noted: read-out: apparent Kd; compound concentrations: 100 nM and 1000 nM (sheet 'Samples'), CATDS: 9.6792260241437694E-2; n = 1.
In the next assay the test system is PRKCD. The note with it: read-out: apparent Kd; compound concentrations: 100 nM and 1000 nM (sheet 'Samples'), CATDS: 9.5557824797396607E-2; n = 1.
A further assay deals with PRKCQ. The note with it: read-out: apparent Kd; compound concentrations: 100 nM and 1000 nM (sheet 'Samples'), CATDS: 0.104256233520078; n = 1.
Where [1] appears, read: compound concentrations:100 nM and 1000 nM (sheet 'Samples').

Regarding `COc1ccc(NC(=O)c2ccoc2)cc1-c1ccc(C(=O)NCC2CC2)cc1` [GW810437X], the potency estimated from few doses was 1720 nM in the assay with DJA1 (compound concentrations: 100 nM and 1000 nM (sheet 'Samples'), CATDS: 0.17319621372560801); 1530 nM with PIK3C3; 147 nM in the assay on PIK3CA; 2060 nM in the assay with STK16; 1830 nM in the assay on STK4.
As to `COC(=O)Nc1nc2ccc(Oc3ccc(NC(=O)Nc4cc(C(F)(F)F)ccc4F)cc3)cc2[nH]1.Cl` [GW654607A], the potency estimated from few doses was 2140 nM in the assay with DDR1 (setting [1]) and 640 nM in the assay with RET (setting [1]).
Take `COc1cc(N2CCN(C)CC2)ccc1Nc1ncc2c(n1)N(C)c1ccccc1C(=O)N2` [XMD8-87]: the potency estimated from few doses in the assay with DJA1 (compound concentrations: 100 nM and 1000 nM (sheet 'Samples'), CATDS: 0.207840847551445) is 1710 nM; in the assay on PTK6, 123 nM; in the assay on TNK2, 47.5 nM.
For `O=c1c(Oc2ccc(F)cc2F)cc2cnc(NC3CCOCC3)nc2n1CCCO` [RO4442245-000], the potency estimated from few doses in the assay on DDR1 (setting [1]) is 1080 nM; in the assay on MAPK10, 42.5 nM; with MAPK11 (setting [1]), 13.4 nM; in the assay on MAPK14 (setting [1]), 0.149 nM; in the assay with MAPK8, 54.7 nM; in the assay on MAPK9, 15.9 nM. In addition, in the assay with PIP4K2C (setting [1]), the potency estimated from few doses was 611 nM.
In the case of `Nc1ncnc2occ(-c3ccc(NC(=O)Nc4cc(C(F)(F)F)cc(C(F)(F)F)c4)cc3)c12` [GW795486X], the potency estimated from few doses in the assay with DDR1 (compound concentrations: 100 nM and 1000 nM (sheet 'Samples'), CATDS: 0.40154805135944899) is 1020 nM; in the assay on RET (compound concentrations: 100 nM and 1000 nM (sheet 'Samples'), CATDS: 0.66241044961877704) it was 350 nM.
Consider `Fc1cccc(COc2ccc(Nc3ncnc4sc(-c5ccc[nH]5)cc34)cc2Cl)c1` [GW707818B], for which the potency estimated from few doses in the assay on EGFR is 1030 nM.
As to `Cc1ccc(NC(=O)c2ccnc(N3CCCC3)c2)cc1-c1ccc(C(=O)NCC2CC2)cc1` [GW769076X], the potency estimated from few doses in the assay with DDR1 (compound concentrations: 100 nM and 1000 nM (sheet 'Samples'), CATDS: 0.199850350995284) is 570 nM; with MAPK11 (compound concentrations: 100 nM and 1000 nM (sheet 'Samples'), CATDS: 0.201173372459408), 559 nM; in the assay with MAPK14 (compound concentrations: 100 nM and 1000 nM (sheet 'Samples'), CATDS: 0.39757840601660499) it was 140 nM; with MAPKAPK2, 250 nM.
Regarding `CNC(=O)c1cncc(/C=C/c2c(C)cccc2C)c1` [GW445012X], the potency estimated from few doses in the assay on DDR2 was 2060 nM; in the assay with PIP4K2C (compound concentrations: 100 nM and 1000 nM (sheet 'Samples'), CATDS: 0.290600345689909), 1800 nM; with RIPK2 it was 587 nM.
Turning to `CC(C)c1[nH]nc2c1N=C(c1ccccc1Cl)c1cc([N+](=O)[O-])ccc1N2` [RO0274710-000], the potency estimated from few doses in the assay with DJA1 (compound concentrations: 100 nM and 1000 nM (sheet 'Samples'), CATDS: 0.40583373860109201) is 864 nM; with NNT it was 1640 nM; in the assay on PDXK, 1370 nM.
In the case of `O=c1[nH]cc(-c2ccc(N3CCOCC3)cc2)c2sc(-c3cn[nH]c3)cc12` [GSK2276055A], the potency estimated from few doses in the assay with DYRK1A is 810 nM; with PRKD1, 936 nM.
On to `Fc1cccc(COc2ccc(Nc3ncnc4sc(-c5ccco5)cc34)cc2Cl)c1` [GSK969786A], for which the potency estimated from few doses in the assay on EGFR is 815 nM.
Consider `Nc1nccc2scc(-c3ccc4c(c3)CCN4C(=O)Cc3cc(F)ccc3F)c12` [GSK2587663A], for which the potency estimated from few doses was 1090 nM in the assay on DJA1 (compound concentrations: 100 nM and 1000 nM (sheet 'Samples'), CATDS: 0.21507760056604699); 127 nM with PIK3CD (CATDS: 0.41369424364853202); 83.2 nM in the assay with TTN.
For the compound `O=C1NC(=O)C(c2ccccc2)=C1Nc1cccc(O)c1` [SB-390534], the potency estimated from few doses was 1350 nM with DJA1 (setting [1]), 1510 nM in the assay on MAP2K1, 2120 nM with PIM2 and 1580 nM in the assay with STK26.
As to `Cc1ccc(NC(=O)Nc2ccc(Cl)cc2)cc1-c1ccc(C(=O)Nc2ccncc2)cc1` [GSK1398472A], the results for the potency estimated from few doses in the assay on DHCR24, with EIF5B and in the assay on TOP2B were 1500 nM, 1880 nM and 1750 nM, respectively.
`Cn1cc(C2=C(c3cn(C)c4ccc(N)cc34)C(=O)NC2=O)c2ccccc21` [RO0317365-000]: the potency estimated from few doses in the assay with DJA1 (compound concentrations: 100 nM and 1000 nM (sheet 'Samples'), CATDS: 0.11913722870337901) is 1120 nM; in the assay with DYNC1LI1, 1880 nM; in the assay with GSK3A, 637 nM; in the assay with GSK3B it was 598 nM; in the assay with MYLK3, 1970 nM; in the assay on PIK3CD (CATDS: 0.44284718560289399), 113 nM. For the same compound, the values for the potency estimated from few doses in the assay with PRKCD and in the assay with PRKCQ were 2060 nM and 1580 nM, respectively.
